Screening data as filed in PubChem BioAssay.
SSB-PriA inh: inhibitors of Klebsiella pneumoniae PriA binding to SSB C-terminal tail, primary screen, biochemical, AlphaScreen | AlphaScreen SSBct-PriA binding, biotinylated peptide | inhibition, % at 33 µM | hit rate 0.6% among 430,000; in the data active = inhibition mostly above about 37%, no sharp cut-off; inactive = mostly below about 20%;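 note: plate controls were negative control peptide for no effect and reference peptide for full effect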
Sa ugtP lethal: growth inhibition of ugtP-null S. aureus, primary screen, RN4220 ugtP deletion, OD600; AID 1259309, 2017; hit rate 0.54% among 330,000; growth inhibition, % (no concentration beside the values); 16 h; in the data active = growth inhibition above about 68%;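 note: plate controls were untreated wells for no effect and antibiotic for full effect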
Sa RN4220 lethal: growth inhibition of S. aureus RN4220, primary screen, OD600; 16 h; inhibition, % (test concentration not listed); hit rate 0.33% among 330,000; AID 1259311, 2017; in the data active = inhibition above about 85%;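 note: plate controls were untreated cells for no effect and reference antibiotic for full effect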
An asterisk follows results filed as active; ! = not active in a repeat. Compounds with a hit are over-represented: about 1% of the library has one in this group of screens.

Results for COc1ccc(CN2CCCCCC2)cc1 ?
SSB-PriA inh: -5.7; Sa ugtP lethal: 17.4; Sa RN4220 lethal: 5.1

How did COC(=O)Nc1ccc(S(=O)(=O)NC[C@H](OC)c2ccccc2OC)cc1 do in these assays?
SSB-PriA inh: -23.0

What do the screens show for `O=C(NCCn1cnc2ccsc2c1=O)c1cc(-c2cccnc2)on1`?
SSB-PriA inh: -6.0

Results for COC(=O)c1ccc(S(=O)(=O)N2CCC(c3ccsc3)CC2)cc1 ?
SSB-PriA inh: -14.0

Results for O=C(Nc1ccc([N+](=O)[O-])cc1Cl)c1cc(Cl)ccc1O ?
SSB-PriA inh: -1.1; Sa ugtP lethal: 100.1*; Sa RN4220 lethal: 100.9*

How did Cn1nc(CNC(=O)C2c3ccccc3Oc3ccccc32)cc1-c1ccncc1 do in these assays?
SSB-PriA inh: 4.0

Results for CC(=O)c1cccc(NC(=O)[C@H]2CCCN(c3cc(-n4cccn4)ncn3)C2)c1 ?
SSB-PriA inh: -10.0

Results for Cc1ccc(NCC(=O)c2ccccc2)cc1Cl ?
SSB-PriA inh: -3.2; Sa ugtP lethal: -1.3; Sa RN4220 lethal: 2.0

What do the screens show for `CC(=O)c1ccc(NC(=O)CSc2ncc(-c3ccc(Cl)cc3)o2)cc1`?
SSB-PriA inh: -16.0

Results for O=C(Nc1nccs1)c1ccccc1NS(=O)(=O)c1ccc(F)cc1 ?
SSB-PriA inh: -5.0

Results for COc1cc2c(c(OC)c1)C(c1cccc(OC)c1OC)CC(=O)N2 (stereo not drawn) ?
SSB-PriA inh: 115.4*; Sa ugtP lethal: -2.0; Sa RN4220 lethal: 1.9

What do the screens show for `Cc1cc(NC(=O)CS(=O)(=O)c2cn(CC(=O)N3CCCC3)c3ccccc23)no1`?
SSB-PriA inh: -14.0

How did CN(C)CCN(C(=O)c1ccc(C(=O)c2ccccc2)cc1)c1nc2cc3c(cc2s1)OCO3 do in these assays?
SSB-PriA inh: 43.0*!; Sa ugtP lethal: 5.7; Sa RN4220 lethal: 0.9

Results for C=CCSc1nc2c(c(C3CC=CCC3)c1C#N)CCC2 (stereo not drawn) ?
SSB-PriA inh: -22.5; Sa ugtP lethal: 97.2*; Sa RN4220 lethal: -3.5

How did O=[N+]([O-])c1ccc(N2CCOCC2)cc1N1CCCCC1 do in these assays?
SSB-PriA inh: 14.0; Sa ugtP lethal: 15.6; Sa RN4220 lethal: 6.7

How did O=[N+]([O-])c1cc(C=NN2CCCCCC2)ccc1Cl do in these assays?
SSB-PriA inh: 10.6; Sa ugtP lethal: 8.8; Sa RN4220 lethal: 10.5

Results for CC(C)=CCC12Oc3cc(O)ccc3C1(O)Oc1cc(O)c([C@H]3C=C(C)CC(c4ccc(O)cc4O)[C@H]3C(=O)c3ccc(O)cc3O)c(O)c1C2=O (stereo partly drawn) ?
SSB-PriA inh: 16.6; Sa ugtP lethal: 100.3*; Sa RN4220 lethal: 96.2*

How did Cc1cc(NC(=O)C(=O)NCC2CCN(c3ncccc3C#N)CC2)no1 do in these assays?
SSB-PriA inh: -4.0

Results for O=C(Nc1nc(-c2csc(NC(=O)c3ccc(S(=O)(=O)N4CCOCC4)cc3)n2)cs1)c1ccc(S(=O)(=O)N2CCOCC2)cc1 ?
SSB-PriA inh: -9.0

What do the screens show for `O=C(Nc1nnc(C2CC2)s1)c1cc([N+](=O)[O-])ccc1N1CCCCC1`?
SSB-PriA inh: 20.8; Sa ugtP lethal: 77.0; Sa RN4220 lethal: 88.7*

What do the screens show for `Nc1ncc(Br)c2ncccc12`?
SSB-PriA inh: 10.0

Results for Cc1nnc(NC(=O)CSc2ccc(NC(=O)c3cccc(F)c3)nn2)s1 ?
SSB-PriA inh: -11.0

How did CC(C)(C)C(O)CCNC(=O)CSCc1ccccc1 (stereo not drawn) do in these assays?
SSB-PriA inh: -3.0

Results for CN(C)c1ccc(CNS(=O)(=O)c2csc(C(N)=O)c2)cc1 ?
SSB-PriA inh: 4.8; Sa ugtP lethal: 4.9; Sa RN4220 lethal: 4.2

Results for COc1ccc(NCc2ccc(OC)c(Cn3ccnc3)c2)c(OC)c1 ?
SSB-PriA inh: 72.7*; Sa ugtP lethal: -2.5; Sa RN4220 lethal: 0.6

What do the screens show for `Cc1cnc(C(=O)N2CCN(S(=O)(=O)c3cc(C(F)(F)F)cc(C(F)(F)F)c3)CC2)cn1`?
SSB-PriA inh: -10.3; Sa ugtP lethal: 13.2; Sa RN4220 lethal: 23.3

Results for C=CCOCC(O)CNC(C)(C)CC(C)(C)C (stereo not drawn) ?
SSB-PriA inh: 6.0

What do the screens show for `COc1cccc2sc3cc(C#Cc4ccccn4)ccc3c(=O)c12`?
SSB-PriA inh: 46.0*; Sa ugtP lethal: 7.4; Sa RN4220 lethal: 7.3

What do the screens show for `Cn1nccc1C(=O)NCc1ccccc1`?
SSB-PriA inh: 3.0

How did NC(=O)NC(=O)CC1S/C(=N/N=C2/NC(=O)CS2)NC1=O (stereo not drawn) do in these assays?
Sa ugtP lethal: 1.3; Sa RN4220 lethal: 7.8

How did O=C(CC(NCCC1=CCCCC1)C(=O)O)Nc1ccc(OC(F)F)cc1 (stereo not drawn) do in these assays?
SSB-PriA inh: -8.0

Results for O=S(=O)(Nc1ccc2c(c1)CCCN2S(=O)(=O)c1ccccc1)c1ccc(Cl)s1 ?
SSB-PriA inh: 9.0

What do the screens show for `Cn1cc(C(=O)N2CCC(Oc3ncccc3C#N)CC2)nn1`?
SSB-PriA inh: -9.0

How did C=CCn1c(C)c(C)n2c3c(=O)n(CC(N)=O)c(=O)n(C)c3nc12 do in these assays?
SSB-PriA inh: -8.0

How did O=C1NC(=S)S/C1=C\c1cc(Cl)ccc1Cl do in these assays?
SSB-PriA inh: -5.8; Sa ugtP lethal: 99.9*; Sa RN4220 lethal: 100.2*

How did Cc1ccc(O)c(NC(=O)c2cc([N+](=O)[O-])ccc2Cl)c1 do in these assays?
SSB-PriA inh: -11.3; Sa ugtP lethal: 1.0; Sa RN4220 lethal: 2.6

What do the screens show for `O=C(NCc1c[nH]c2ccccc12)C1CCc2nc[nH]c2C1` (stereo not drawn)?
SSB-PriA inh: -4.0

How did Cc1cc2cc(CNC(=O)NC3CCCCC3)ccc2[nH]1 do in these assays?
SSB-PriA inh: 53.5*; Sa ugtP lethal: -4.4; Sa RN4220 lethal: 3.6

What do the screens show for `Cn1cccc1C(CNC(=O)c1ccc(C(C)(C)C)cc1)N1CCCC1` (stereo not drawn)?
SSB-PriA inh: 9.0

Results for O=S(=O)(NCc1csc(-c2ccccc2)n1)c1ccc2ccccc2c1 ?
SSB-PriA inh: -16.0

What do the screens show for `COCC(=O)Oc1c(Sc2ccccc2[N+](=O)[O-])c(C)nn1C(C)(C)C`?
SSB-PriA inh: 7.7; Sa ugtP lethal: 7.2; Sa RN4220 lethal: 7.6

What do the screens show for `O=C(Nc1ccccc1)Nc1cc(Cl)cc(Cl)c1`?
SSB-PriA inh: -23.5

How did O=C(CSc1cccc2cccnc12)c1ccc([N+](=O)[O-])cc1 do in these assays?
SSB-PriA inh: 57.6*

Results for CCCCn1c(NS(=O)(=O)c2ccc(C)cc2)c(S(=O)(=O)c2ccc(C)cc2)c2nc3ccccc3nc21 ?
SSB-PriA inh: 61.8*

Results for CCN1/C(=C/c2ccc3cc(C)ccc3[n+]2CC)Sc2cc(C)c(C)cc21 ?
SSB-PriA inh: 39.6; Sa ugtP lethal: 100.2*; Sa RN4220 lethal: 100.1*

What do the screens show for `O=C(C1COc2ccccc2O1)N(CCCn1ccnc1)c1nc2ccc(F)cc2s1` (stereo not drawn)?
SSB-PriA inh: 69.0

Results for C#CC[N+]1(CC#Cc2ccccc2)CCCC1 ?
SSB-PriA inh: 5.6; Sa ugtP lethal: -2.6; Sa RN4220 lethal: 4.4

What do the screens show for `CCN1CCCc2cc(CCNC(=O)NC(C)(C)C)ccc21`?
SSB-PriA inh: 44.0*

What do the screens show for `O=C(C1CC=CCC1)N(Cc1cccs1)C1CCOCC1` (stereo not drawn)?
SSB-PriA inh: -26.0

What do the screens show for `CNC1=C(N(C(C)=O)c2ccc(Br)cc2)C(=O)c2ccccc2C1=O`?
SSB-PriA inh: 7.4; Sa ugtP lethal: 13.3; Sa RN4220 lethal: 24.1

Results for CCC1OC(=O)C(C)C(OC2C[C@@](C)(OC)C(O)C(C)O2)C(C)C(OC2OC(C)CC(N(C)C)C2O)[C@](C)(O)CC(C)C(=NOCOCCOC)C(C)C(O)[C@]1(C)O (stereo partly drawn) ?
Sa ugtP lethal: 100.1*; Sa RN4220 lethal: 99.8*
